Experimental data from PubChem BioAssay (Tox21).
Results filed as inconclusive are left out. Values without a mark were called inactive. Activity calls are given as the source filed them. Calls come from the whole dose curve; as a rule, active = well fitted cell-killing curve with a large enough effect in the repeat runs (not every such curve was filed as active); inconclusive = weak or mixed curves, or effect the other way; inactive = no such curve, though single readings can be large or run the other way.

Experiment: qHTS assay to identify small molecule antagonists of the estrogen related receptor signaling pathway with the pleiotropic PPARgamma coactivator (PGC) from Tox21 10K library - cell viability counter screen (AID 1224840); note: nearly all actives have a fitted effect of over 40% in size
Conditions: PGC/ERR reporter cells viability, CellTiter-Fluor, 17.5 h; series mostly up to 92.4 µM; viability change, negative = cytotoxic: at the top concentration
Description: National Center for Advancing Translational Sciences [NCATS]
NIH Chemical Genomics Center [NCGC]
U.S. Environmental Protection Agency [EPA]
National Institutes of Environmental Health Sciences [NIEHS]
National Toxicology Program [NTP]
U.S. Food and Drug Administration [FDA]
Estrogen related receptors (ERRs), the first orphan nuclear receptors discovered, play an important role in the control of cellular energy metabolism. ERRs are required for high-energy production in response to the environmental challenges. The pleiotropic PPARgamma coactivator (PGC) is a major partner of ERR and a key regulator in energy homeostasis. Together they have been implicated in the etiology of metabolic disorders such as Type 2 diabetes and metabolic syndrome. ERR-alpha was also identified as an adverse marker for breast cancer progression; ERR-alpha-positive tumors have a poor prognosis. To screen and to identify environmental compounds that perturb the ERR and PGC/ERR signaling pathways could provide valuable information for potential therapeutic or preventive measures in the treatment of metabolic disease. To differentiate true PGC/ERR antagonists or agonist from cytotoxic substances, the assay is multiplexed with cell viability assay.
Tox21 Assay Protocol Summary:
The PGC/ERR cells were dispensed at 2,000 cells/5 ul/well in 1536-well white plates using a Multidrop dispenser. After the assay plates were incubated at a 37 C/5% CO2 incubator for 6 hours, 23 nL of compounds dissolved in DMSO, positive and negative controls or DMSO only was transferred to the assay plate by a pin tool. The plates were incubated at 37 C for 17.5 hours. 1 ul/well of CellTiter-Fluor reagent was added into the assay plates using a Flying Reagent Dispenser. After 30-minute incubation at 37 C/5% CO2, the fluorescence intensity in the plates was measured using a ViewLux plate reader.
% is set by controls: 0 for no effect and ±100 for the full control effect; potency is the fitted concentration of half-maximal effect.

First: CC(C)(C)NCC(O)COc1cccc2c1C[C@H](O)[C@H](O)C2 (stereo not given in full)
Second: CCOC(=O)c1ccc(NC(=O)CN2CCCCC2)cc1
The “viability change, negative = cytotoxic” value of the first is lower: 12.1% [at 42.5 µM] for the first, 14.1% [at 42.5 µM] for the second.

Going from Cc1cccc(C)c1NC(=O)c1cc(S(N)(=O)=O)c(Cl)cc1O to O=C(Nc1ccc(C(=O)O)c(O)c1)c1ccccc1, the “viability change, negative = cytotoxic” value rises from 9.1% [at 42.5 µM] to 10.8% [at 42.5 µM].

First: CCN(CC)CCNC(=O)c1cc(Cl)c(N)cc1OC
Second: CCN(CC)CCOC(=O)C(c1ccccc1)c1ccccc1
The “viability change, negative = cytotoxic” value of the first is lower: 1.29% [at 42.5 µM] for the first, 14.1% [at 42.5 µM] for the second.

Compared with O=C(O)CCC(=O)c1ccc(-c2ccccc2)cc1, Nc1ccc(S(=O)(=O)NCc2ccccc2)cc1 is lower in “viability change, negative = cytotoxic” value: 11.9% [at 42.5 µM] for the first, 11.3% [at 42.5 µM] for the second.

Compared with Cc1c[nH]c2ccccc12, CCOC(=O)c1c(N)sc2c1CCN(Cc1ccccc1)C2 is higher in “viability change, negative = cytotoxic” value: -1.36% [at 42.5 µM] for the first, -0.122% [at 42.5 µM] for the second.

Going from CC(=O)N[C@@H](Cc1ccc(O)cc1)C(=O)O to CCOC(=O)Oc1ccc(CCNC(=O)[C@H](CCSC)NC(C)=O)cc1OC(=O)OCC, the “viability change, negative = cytotoxic” value rises from 2.46% [at 42.5 µM] to 10.1% [at 42.5 µM].

Compared with COc1ccc(-c2cc(C(F)F)nn2-c2ccc(S(N)(=O)=O)cc2)cc1F, COc1ccc(/C=C/C(=O)c2ccc(OC)cc2OC)cc1 is lower in “viability change, negative = cytotoxic” value: 9.43% [at 42.5 µM] for the first, -25.4% [at 42.5 µM] for the second.

Going from C[C@H](CS)C(=O)N1CCC[C@H]1C(=O)O to O=C(O)CN1C(=O)c2cccc3cccc(c23)C1=O, the “viability change, negative = cytotoxic” value rises from -0.734% [at 42.5 µM] to 0.184% [at 42.5 µM].

Compared with CC[C@@H](CO)NCCN[C@@H](CC)CO, COc1ccc(CCN(C)CCCN2CCc3cc(OC)c(OC)cc3CC2=O)cc1OC is lower in “viability change, negative = cytotoxic” value: 12.2% [at 42.5 µM] for the first, -17.9% [at 42.5 µM] for the second.

Going from c1ccc(CNc2ncnc3c2ncn3C2CCCCO2)cc1 (stereo not given) to CS(=O)(=O)c1ccc([C@@H](C[C@H]2CCC(=O)C2)C(=O)Nc2cnccn2)cc1Cl, the “viability change, negative = cytotoxic” value falls from -3.79% to -13%.

Going from CC(=O)c1ccc[nH]1 to O=C(O)CCCc1c[nH]c2ccccc12, the “viability change, negative = cytotoxic” value rises from -2.78% to 8.62%.

Compared with O=C1NC(=O)c2cccc3cccc1c23, Nc1ccc(NC(=O)c2ccc(N)cc2)cc1 is lower in “viability change, negative = cytotoxic” value: 0.684% for the first, -0.733% for the second.

Compared with COc1ccc(C)cc1, Cc1ccc(N(CCO)CCO)cc1 is lower in “viability change, negative = cytotoxic” value: 8.3% for the first, -7.02% for the second.

Going from COC(OC)OC to CC(C)N(C)C, the “viability change, negative = cytotoxic” value rises from -5.59% to 0.213%.

First: [Cl][Nd]([Cl])[Cl]
Second: CC(C)COC(=O)COc1cc(Cl)c(Cl)cc1Cl
The “viability change, negative = cytotoxic” value of the first is lower: 3.61% for the first, 3.76% for the second.

First: O=C(O)/C=C/c1ccc(O)c(O)c1
Second: CC(C)C(=O)OCCOc1ccccc1
The “viability change, negative = cytotoxic” value of the first is lower: 1.71% for the first, 7.07% for the second.

First: CCCCCCCCCCCCCCCC(=O)OCC
Second: CCCCCCC(CO)CCCC (stereo not given)
The “viability change, negative = cytotoxic” value of the first is higher: 1.84% for the first, 0.26% for the second.

First: Cc1cc(CCC(=O)OCCOCCOCCOC(=O)CCc2cc(C)c(O)c(C(C)(C)C)c2)cc(C(C)(C)C)c1O
Second: COC(=O)CC(C(C)=O)C(=O)OC (stereo not given)
The “viability change, negative = cytotoxic” value of the first is lower: -8.6% for the first, 2.2% for the second.

First: CC(=O)NCCO
Second: Nc1ccn([C@H]2CS[C@@H](CO)O2)c(=O)n1
The “viability change, negative = cytotoxic” value of the first is lower: 3.97% for the first, 13.2% for the second.

In the case of CN1CCCN(C(c2ccccc2)c2ccc(Cl)cc2)CC1 (stereo not given), the Potency is reported as 26.6 µM (active).
For O=C(/C=C/c1ccc([N+](=O)[O-])cc1)c1ccccc1, the Potency was 54.6 µM (active).
